# Bioassay records: PubChem BioAssay, National Center for Advancing Translational Sciences (NCATS)
# Rows were chosen to be rich in hits. Some 12% of all compounds tested hit in one or more screens of this group.
# Sfp PPTase inh: inhibitors of Bacillus subtilis Sfp phosphopantetheinyl transferase; Q9F4F7; Biochemical Sfp PPTase activity, qHTS; Potency, µM, without a hit: largest response in the series, negative = inhibition, actives largely listed as inhibitors; actives 3.5% (n = 310,000); AID 1490;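 note: the enzyme is Sfp with the accession as filed and its product quenches rhodamine fluorescence; 0% = enzyme reaction without inhibitor and -100% = no enzyme wells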
#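 Buffer: 50 mM Hepes-Na pH 7.6, 10 mM MgCl2, 0.01% Nonidet P-40, 0.01% BSA. Enzyme 15 nM, pre-exposed to compound 15 min; substrates then added and fluorescence change tracked over 30 min.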
# BAZ2B block: blocks human BAZ2B. AlphaScreen BAZ2B-H3K14Ac peptide displacement. Potency, µM (highest dose often 114 µM), for the others: top-dose activity change, negative = inhibition, most hits filed as inhibitors. actives 4.4% (n = 360,000). AID 504333; note: % is set by controls: 0 for no effect and ±100 for the full control effect; nearly all actives have a fitted effect of over 60% in size
#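 Compounds, titrated to a top concentration of 110 uM, were incubated 30 min at room temperature with preformed BAZ2B/acetyl-K14 H3 peptide complex (50 nM each). Proximity signal was measured by AlphaScreen after 20 min with beads.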
# JMJD2A Tudor: blocks the human JMJD2A Tudor domain; AlphaScreen JMJD2A-Tudor / H3K4me3 peptide binding; Potency, µM (series often up to 114 µM), for inactives: top-dose activity change, negative = inhibition, actives largely listed as inhibitors; O75164; actives 4.4% (n = 390,000); note: % is set by controls: 0 for no effect and ±100 for the full control effect; nearly all actives have a fitted effect of over 50% in size
# Target sequence (O75164 whole entry, looked up, the tested form may be a part): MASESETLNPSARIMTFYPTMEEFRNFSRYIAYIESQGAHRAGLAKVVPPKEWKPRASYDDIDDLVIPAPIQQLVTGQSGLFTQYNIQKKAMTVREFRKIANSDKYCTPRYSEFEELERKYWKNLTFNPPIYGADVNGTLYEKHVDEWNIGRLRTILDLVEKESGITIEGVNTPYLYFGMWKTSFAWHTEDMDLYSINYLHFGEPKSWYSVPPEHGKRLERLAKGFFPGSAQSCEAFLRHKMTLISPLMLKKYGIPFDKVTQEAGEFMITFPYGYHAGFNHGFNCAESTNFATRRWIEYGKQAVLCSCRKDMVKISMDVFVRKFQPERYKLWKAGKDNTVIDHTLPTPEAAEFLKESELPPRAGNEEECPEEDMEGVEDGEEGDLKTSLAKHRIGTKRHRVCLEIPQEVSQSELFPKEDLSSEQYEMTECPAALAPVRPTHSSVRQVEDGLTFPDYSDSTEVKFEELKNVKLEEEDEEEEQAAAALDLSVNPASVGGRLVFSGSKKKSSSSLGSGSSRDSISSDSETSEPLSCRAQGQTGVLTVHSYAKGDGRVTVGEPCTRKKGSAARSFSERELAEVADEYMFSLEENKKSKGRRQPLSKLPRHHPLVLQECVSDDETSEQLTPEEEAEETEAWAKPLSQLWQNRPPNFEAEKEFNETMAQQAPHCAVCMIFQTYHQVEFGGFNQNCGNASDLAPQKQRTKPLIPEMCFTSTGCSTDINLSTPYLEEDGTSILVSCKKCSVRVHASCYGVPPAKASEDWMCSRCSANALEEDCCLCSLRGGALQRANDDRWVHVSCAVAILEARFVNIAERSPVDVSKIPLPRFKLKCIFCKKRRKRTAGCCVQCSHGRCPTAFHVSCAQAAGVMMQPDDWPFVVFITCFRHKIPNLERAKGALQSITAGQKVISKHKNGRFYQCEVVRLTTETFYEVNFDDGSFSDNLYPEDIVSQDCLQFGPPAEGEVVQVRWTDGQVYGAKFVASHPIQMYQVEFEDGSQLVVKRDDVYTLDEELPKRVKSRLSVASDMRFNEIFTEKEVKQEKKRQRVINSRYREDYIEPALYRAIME
# G9a block: blocks human histone lysine methyltransferase G9a; Potency, µM (titrated, usually from 102 µM), for inactives: at the highest dose activity, negative = inhibition, most hits filed as inhibitors; AID 504332; actives 8.8% (n = 350,000); G9a H3K9 monomethylation, AlphaScreen, 2 h; Q96KQ7; note: % is set by controls: 0 for no effect and ±100 for the full control effect; nearly all actives have a fitted effect of over 75% in size
#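 Chemiluminescent proximity detection of H3K9 monomethylation, read after 10 min bead incubation in the dark. Reaction: 20 nM G9a, 500 nM biotin-H3K9 peptide, 20 uM SAM cofactor, 2 h, room temperature, following 15 min enzyme-compound preincubation.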
# HP1b binding inh: HP1-beta chromodomain-methylated histone interaction inhibition. P83916. AlphaScreen HP1-beta / biotin-H3K9me3 peptide binding. Potency, µM (top dose mostly 114 µM), for inactives: at the highest dose activity change, negative = inhibition, hits mostly inhibitors. actives 0.56% (n = 390,000); note: nearly all actives have a fitted effect of over 70% in size
#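 Compound inhibition of the preformed complex between 50 nM HP1-beta and 50 nM biotinylated H3K9me3 peptide was read by AlphaScreen. Buffer was PBS pH 7.4 with 0.01% Tween-20. Incubations ran 30 min at room temperature, with 10 ug/mL donor/acceptor beads.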
# Active calls of the source: *; ? = inconclusive; / = no result given; ! = a repeat was not active; [ ] = another dose, or the depositor's remark. Calls come from the whole dose curve; as a rule, active = well fitted curve in the direction sought with a large enough effect; inconclusive = small, poorly fitted or top-dose-only effect, or another doubt; inactive = no such curve, though single readings can be large; an effect the other way counts as inactive or inconclusive. Potency is the fitted concentration of half-maximal effect.
SMILES,Sfp PPTase inh,BAZ2B block,JMJD2A Tudor,G9a block,HP1b binding inh
CC(=O)N/N=C/c1c(C)[nH]n(-c2ccccc2)c1=O,14.8%,79.4µM*,50.1µM*,-2.8%,24.3%
O=C(COC(=O)COc1ccc(Cl)cc1)Nc1ccc2c(c1)OCCO2,/,21.2%,2.3%,2.7%[12.7 µM],31.2%
O=c1[nH]cnc(CN2CCCCC2)c1O,/,/,50.1µM*,/,23.1%
O=C(NNC(=S)NC(=O)c1ccc(F)cc1)c1cccnc1,4.1%,7.2%,-8.1%,11.2µM*,5.9%
CC1(c2ccccc2)NC(=O)N(CC(=O)NCCN2C(=O)S/C(=C\c3cccnc3)C2=O)C1=O (centres undefined),/,/,-11.0%,/,41.0%
COCc1nnc(NC(=O)c2ccc(S(=O)(=O)N(C)c3ccccc3)cc2)o1,17.1%,?,79.4µM*,-10.0%[59 µM],53.4%
COc1cc(C(=O)N(Cc2ccccn2)CC2CCCO2)cc(OC)c1OC (centres undefined),0.6%,56.2µM*,17.8µM*,-38.9%[12.7 µM],-17.4%
COc1cc(/C=C2\C(=N)N3N=C(N4CCOCC4)SC3=NC2=O)ccc1OC(=O)c1ccccc1,-25.5%,50.1µM*,?,20µM*,-15.1%
COC(=O)c1c(NC(=O)CN2CCC3(O)CCCCC3C2c2ccccc2OC)sc(C)c1C (centres undefined),-5.9%,-31.8%,?,-40.8%,8.5%
N#CCC(=O)Nc1cc(C(F)(F)F)ccc1N1CCOCC1,14.2%,0.1%,-6.6%,24.6%[12.7 µM],18.2%
COc1cc(/C=C2\C(=N)N3N=C(S(C)(=O)=O)SC3=NC2=O)ccc1OS(=O)(=O)c1ccccc1,-6.5%,50.1µM*,/,/,/
COC(=O)c1ccc(NS(=O)(=O)c2cc3c4c(c2)CCC(=O)N4CCC3)cc1,/,16.7%,-3.4%,20.3%[2.33 µM],24.6%
CCOC(=O)CSc1c(-c2ccc(Cl)cc2)[nH]c2ccccc12,16.7%,8.6%,22.4µM*,-12.5%[59 µM],3.1%
CCOc1ccc(CNC(=O)c2cc3ccccn3n2)cc1OC,/,-9.7%,-13.3%,-22.5%[59 µM],9.9%
COC(=O)c1cc(CN2CCN(c3ccccc3C)CC2)ccc1O,-10.7%,56.2µM*,2µM*,7.08µM*,?
Cc1nnc(NC(=O)c2nc(S(=O)(=O)Cc3ccccc3C)ncc2Cl)s1,?,56.2µM*,?,?,32.7%
Nc1nnc(-c2ccco2)s1,5.01µM*,17.1%,-3.9%,1.7%[2.33 µM],38.0%
CCC(C)c1ccc(S(=O)(=O)N2CCN(S(=O)(=O)c3ccc(NC(C)=O)cc3)CC2)cc1 (centres undefined),11.1%,-20.3%,-16.2%,10.7%,5.8%
Cc1ccc(C2c3c(oc4ccccc4c3=O)C(=O)N2c2nnc(C(C)C)s2)o1 (centres undefined),-5.6%,1.8%,-14.8%,50.1µM*,45.1%
Cc1ccc(/C=C2/NC(=O)N(Cc3ccccc3)C2=O)s1,50.1µM*,?,-10.9%,?,-1.0%
COC1=C/C(=C/c2c(N)n3nc(CC(=O)N4CCCCC4)sc3nc2=O)C=CC1=O,8.7%,-22.0%,-13.1%,?,19.6%
Cn1c(=O)n(Cc2ccccc2)c2ccccc21,8.6%,-4.4%,-8.1%,22.3%[12.7 µM],21.5%
O=C(NCc1ccco1)/C(=C/c1ccco1)NC(=O)c1ccc(Br)o1,?,-8.4%,-22.1%,?,14.4%
O=C(Nc1ccc(N2CCCCC2)c(Cl)c1)c1ccc2c(c1)OCCO2,17.0%,-22.3%,?,?,-12.4%
CCCn1c(NC(=O)c2ccc(Br)cc2)nc2ccccc21,10.1%,-0.1%,-7.8%,-9.6%,23.3%
SMILES,Sfp PPTase inh,BAZ2B block,JMJD2A Tudor,G9a block,HP1b binding inh
COc1ccc(CN2CCOCC2)cc1OC,5.9%,-31.5%,-2.8%,10.4%,35.8%
COc1cc(C(=O)N2CCN(c3ccc(C)cc3C)CC2)cc(OC)c1OC,12.0%,-0.3%,-22.9%,8.5%,20.5%
COC(=O)COc1ccc(C2C(C(=O)OC)=C(C)NC3=C2C(=O)c2ccccc23)cc1OC (centres undefined),/,25.1µM*,?,12.6µM*,?
Cc1ccccc1N1CCN(C(=S)c2ccc([N+](=O)[O-])cc2)CC1,?,?,?,12.6µM*,?
O=c1c2c3nc4ccccc4nc3n(-c3ccc4c(c3)OCCO4)c2ncn1CC1CCCO1 (centres undefined),-8.4%,-5.5%,/,5.7%,/
N#C/C(=C/c1ccccc1[N+](=O)[O-])c1nc(C2CC2)cs1,1.0%,10µM*,89.1µM*,?,?
O=[N+]([O-])c1cc(C(F)(F)F)cc([N+](=O)[O-])c1NCCNC(=S)Nc1ccc(Cl)c(Cl)c1,-5.1%,25.1µM*,31.6µM*,/,-31.2%
Cc1onc(-c2ccccc2)c1C(=O)OCC(=O)N1CCN(c2ccccc2)CC1,/,1.4%,-22.4%,-12.0%,-5.2%
CC(=O)Nc1ccc(SC(Sc2ccc(NC(C)=O)cc2)c2ccccc2)cc1,/,/,-16.0%,/,25.6%
O=C1/C(=C/c2ccc(C(=O)O)cc2)CCC/C1=C\c1ccc(C(=O)O)cc1,-26.2%,3.4%,-11.4%,-44.3%[59 µM],33.1%
CCN(CC(=O)Nc1ccccc1C(F)(F)F)C(=O)c1ccccc1Cc1ccccc1,/,15.1%,-6.2%,3.2%[0.501 µM],15.5%
COc1cc(/C=C2\C(=N)N3N=C(S(C)(=O)=O)SC3=NC2=O)ccc1OCCOc1ccc(C)cc1,-20.5%,-31.7%,-18.5%,?,?
Cc1ccc(CN2CCNC(=O)C2CC(=O)NCc2cc(C)n(C)n2)cc1 (centres undefined),-7.0%,-20.3%,-10.4%,79.4µM*,43.3%
Cc1ccn2c(=O)cc(C)nc2c1,6.3%,-13.4%,-10.4%,-29.2%,15.4%
COc1ccc(C)cc1S(=O)(=O)N(C)CC(=O)Nc1ccc2c(c1)OCO2,16.3%,0.8%,-13.1%,11.9%[12.7 µM],18.3%
O=C(COC(=O)c1ccc(Cl)s1)c1cc2ccccc2o1,-10.0%,12.3%,25.2%,-32.0%[12.7 µM],83.7%
COc1ccc(S(=O)(=O)NC2CCCCC2)cc1-n1cnnn1,8.1%,-25.5%,79.4µM*,-3.3%,-4.9%
COc1cc(/C=N/N=C2/C(=O)Nc3ccccc32)cc(OC)c1O,-18.2%,50.1µM*,?,2.82µM*,-55.4%
CCOC(=O)c1[nH]c2ccccc2c1NC(=O)c1ccco1,50.1µM*,-9.9%,-15.1%,-37.3%[12.7 µM],10.0%
Cc1nnc(C)n1/N=C/c1cccnc1,20.3%,0.2%,5.7%,1.1%[59 µM],42.2%
CN1CCc2nc3sc(C(=O)NCc4ccccc4)c(N)c3cc2C1,-27.0%,?,-12.7%,11.2µM*,23.8%
O=C(CSc1ccccn1)N1CCCC(Nc2ccccc2)C1 (centres undefined),10.5%,1.3%,-31.5%,/,11.3%
COc1cc(-c2c(C#N)c(N)nc3[nH]c(=S)[nH]c(=O)c23)ccc1O,-16.6%,-4.6%,-13.8%,70.8µM*,43.2%
